The text below walks through data of PubChem BioAssay (Tox21).

The nature of experiment [1]: Nuclear factor erythroid 2-related factor 2/antioxidant responsive element (Nrf2/ARE) small molecule agonists: qHTS cell viability counter screen in human keratinocytes (AID 1919968; active means well fitted curve in the direction sought with a large enough effect in the repeat runs; an effect the other way counts as inactive or inconclusive; further: nearly all actives have a fitted effect of over 55% in size; further: potency means the concentration at half of the fitted maximal effect). The essentials: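 In human HaCaT keratinocytes stably expressing an ARE-driven luciferase, compound exposure lasted 23 h at 37 C under 5% CO2. Viable cells are quantified with a protease-based fluorogenic reagent (CellTiter-Fluor) read 1 h after addition.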
On the technique in general: Quantitative high-throughput screening tests each substance at several concentrations.

Experiment [2] can be described thus: Nuclear factor erythroid 2-related factor 2/antioxidant responsive element (Nrf2/ARE) small molecule agonists: luciferase reporter gene qHTS assay in human keratinocytes (AID 1919969). Further: nearly all actives have a fitted effect of over 35% in size. Further: potency means the concentration at half of the fitted maximal effect.
The target in experiment [3] is Gonadotropin-releasing hormone receptor (Homo sapiens) (UniProt P30968). Kind of experiment: Human gonadotropin-releasing hormone receptor (GnRHR) small molecule agonists, calcium flux assay in GnRHR-HEK293 cells (AID 1920063). Further: nearly all actives have a fitted effect of over 35% in size. The essentials: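 Intracellular calcium rise is the read-out: engineered human GnRHR HEK293 cells, dye-loaded, are exposed to DMSO-dissolved compounds and fluorescence at Ex/Em 480/540 is tracked for 3 min.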
Sequence of Gonadotropin-releasing hormone receptor (Homo sapiens) (P30968 whole entry, looked up): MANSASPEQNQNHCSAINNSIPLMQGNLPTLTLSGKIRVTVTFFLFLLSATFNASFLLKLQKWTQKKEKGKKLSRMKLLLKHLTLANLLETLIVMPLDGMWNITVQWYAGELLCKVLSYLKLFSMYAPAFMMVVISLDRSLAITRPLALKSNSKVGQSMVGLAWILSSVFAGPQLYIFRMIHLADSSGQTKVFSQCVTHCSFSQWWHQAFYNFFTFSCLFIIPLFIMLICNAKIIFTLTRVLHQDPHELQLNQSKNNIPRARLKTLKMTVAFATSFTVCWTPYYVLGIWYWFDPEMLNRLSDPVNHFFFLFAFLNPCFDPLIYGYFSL

Experiment [4] has as its target KiSS-1 receptor (Homo sapiens) (UniProt Q969F8). Kind of experiment: Human kisspeptin (KISS1R) small molecule agonists, calcium flux assay in KISS1R-HEK293 cells (AID 1920064; active means well fitted curve in the direction sought with a large enough effect in the repeat runs; an effect the other way counts as inactive or inconclusive). The essentials: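 Concentration-response testing used 15 concentrations in triplicate on human KISS1R-expressing HEK293 cells. Calcium-dependent fluorescence (Ex/Em 480/540) was followed kinetically for 3 min after compound transfer.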

A short description of experiment [5]: G protein-coupled receptor (GPCR) small molecule agonists, calcium flux assay: HEK293 wild type cell line counter screen (AID 1920065). The essentials:
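Fluorescence intensity signals activation. After overnight (18 h) culture and a 1 h calcium dye load at 37 C, compounds are added by pin tool and the plate read at 480/540 nm for 3 min in 1 s steps.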
For orientation: Calcium flux is commonly read through the fluorescence of an indicator in the cells.

Experiment [6] can be described thus: p53 small molecule agonists, cell-based qHTS assay with human liver microsomes (AID 1963577).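 Further: p53 response element beta-lactamase reporter cells with liver microsomes plus NADPH.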 The essentials:
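Reporter activation was measured by LiveBLAzer fluorescence intensity in p53RE-bla cells, which had been exposed to compounds for 16 h at 37 C alongside 0.5 mg/mL human liver microsomes and 0.5 mg/mL NADPH (final concentrations).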

Experiment [7] in a line: p53 small molecule agonists, cell-based qHTS assay with rat liver microsomes (AID 1963578). The essentials:
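Compound in DMSO added to p53RE-bla cells 5 h post-plating; rat microsomes/NADPH 0.5 mg/mL final; 16 h, 37 C; LiveBLAzer 2 h RT.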

A short description of experiment [8]: p53 small molecule agonists, cell-based qHTS assay with human liver microsomes: qHTS cell viability counter screen (AID 1963579). Further: nearly all actives have a fitted effect of over 45% in size. The essentials: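 HLM-supplemented (0.5 mg/mL final) and NADPH-supplemented (0.5 mg/mL final) p53RE-bla cultures, 4,000 cells per well, were dosed with compounds in DMSO for 16 h at 37 C; luminescent ATP detection (CellTiter-Glo, 30 min, room temperature) quantified surviving cells.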

Experiment [9] is described as follows: p53 small molecule agonists, cell-based qHTS assay: qHTS cell viability counter screen (AID 1963581). Further: nearly all actives have a fitted effect of over 45% in size. The essentials: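 Luminescence from CellTiter-Glo, reflecting ATP content, serves as the cytotoxicity measure; it is taken after the 2 h reporter substrate step in HCT-116 p53RE-bla cells dosed for 16 h at 37 C.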
Experiment [10] is described as follows: p53 small molecule agonists, cell-based qHTS assay (AID 1963582; active means well fitted activation curve with a large enough effect in the signal ratio in the repeat runs, not every such curve was filed as active; the % refers to the signal ratio). The essentials:
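After plating, p53RE-bla cells sat 5 h in the incubator; compounds or DMSO vehicle were pinned in; a 16 h incubation at 37 C followed; FRET substrate was added and, 2 h later at RT, fluorescence was measured.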

In experiment [11] the target is 5-hydroxytryptamine receptor 2A (Homo sapiens) (UniProt P28223). The experiment can be described thus: 5-hydroxytryptamine receptor 2A (HTR2A) small molecule antagonists, cell-based qHTS assay (AID 1963586). Further: nearly all actives have a fitted effect of over 45% in size. The essentials: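 CHO cells stably expressing human HTR2A were plated for 18 h at 37 C, then loaded with calcium dye for 1 h. Compounds were preincubated 5 min at room temperature before DOI (4 nM solution) was added. Kinetic fluorescence was read for 3 min.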
Sequence of 5-hydroxytryptamine receptor 2A (Homo sapiens) (P28223 whole entry, looked up): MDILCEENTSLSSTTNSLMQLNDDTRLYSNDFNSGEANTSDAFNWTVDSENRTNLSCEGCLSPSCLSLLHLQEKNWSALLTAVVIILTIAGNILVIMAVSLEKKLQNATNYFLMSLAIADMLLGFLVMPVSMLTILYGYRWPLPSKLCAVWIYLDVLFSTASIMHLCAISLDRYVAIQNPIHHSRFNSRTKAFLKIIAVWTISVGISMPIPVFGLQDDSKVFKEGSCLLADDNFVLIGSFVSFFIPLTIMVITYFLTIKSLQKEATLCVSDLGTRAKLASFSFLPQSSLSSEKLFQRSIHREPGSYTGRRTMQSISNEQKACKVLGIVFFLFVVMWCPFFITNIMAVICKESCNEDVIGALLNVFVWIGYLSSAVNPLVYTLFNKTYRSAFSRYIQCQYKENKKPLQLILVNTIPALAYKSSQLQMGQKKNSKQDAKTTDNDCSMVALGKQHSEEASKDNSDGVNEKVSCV

The target is the same in experiment [12]. The experiment can be described thus: 5-hydroxytryptamine receptor 2A (HTR2A) small molecule agonists, cell-based qHTS assay (AID 1963587). Further: nearly all actives have a fitted effect of over 30% in size. The essentials: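 CHO cells stably expressing human HTR2A, plated 18 h, loaded with calcium dye 1 h at 37 C. Agonist mode: compounds added and intracellular calcium fluorescence recorded kinetically for 2 min at 1 sec intervals.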

For experiment [13], the target named is Muscarinic acetylcholine receptor M1 (Homo sapiens) (UniProt P11229). The experiment can be described thus: Cholinergic receptor muscarinic 1 (CHRM1) small molecule antagonists, cell-based qHTS assay (AID 1963588). Further: nearly all actives have a fitted effect of over 40% in size. Further: potency means the concentration at half of the fitted maximal effect. The essentials:
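Compounds were tested at 15 concentrations in three independent runs. Dye-loaded CHRM1-CHO cells were exposed 5 min at room temperature before stimulation by acetylcholine added at 50nM. Intracellular calcium was read kinetically on FDSS for 3 min.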

Experiment [14] has the same target. The experiment can be described thus: Cholinergic receptor muscarinic 1 (CHRM1) small molecule agonists, cell-based qHTS assay (AID 1963589). Further: nearly all actives have a fitted effect of over 35% in size. The essentials:
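Fluorescent calcium dye reports M1 activation in stably transfected CHO cells. Compounds, 15 concentrations, added after 1 h dye loading at 37 C; kinetic reading at 1 sec intervals.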

Experiment [15] in a line: cAMP Responsive Elements (CRE) small molecule antagonists, cell-based qHTS assay (AID 1963591; active means well fitted inhibition curve with a large enough effect in the signal ratio in the repeat runs, not every such curve was filed as active; the % refers to the signal ratio). The essentials: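 Stimulation used NKH477 at a final 0.25 uM for 3 h in compound-treated CRE-bla HEK293T cells, seeded 18 h beforehand. Reporter activity was measured with LiveBLAzer B/G FRET substrate after 2 h at room temperature.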
Experiment [16] concerns the target Beta-2 adrenergic receptor (Homo sapiens) (UniProt P07550). The experiment can be described thus: Adrenergic beta2 receptor (ADRB2) small molecule antagonists, cell-based qHTS assay (AID 1963592). Further: series mostly up to about 92 µM; nearly all actives have a fitted effect of over 50% in size. The essentials: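 Assay format: CHO-ADRB2 cells, 18-20hr seeding at 37C/5% CO2, then compound plus 1nM isoproterenol agonist mix for 0.5hr RT. Homogeneous time-resolved fluorescence cAMP detection after 1hr, expressed as 665/615 nm ratio.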

The target in experiment [17] is D(2) dopamine receptor (Homo sapiens) (UniProt P14416). The experiment can be described thus: Dopamine D2 receptor (DRD2) small molecule agonists, cell-based qHTS assay (AID 1963594). Further: nearly all actives have a fitted effect of over 35% in size. The essentials: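 HEK293 cells stably expressing human DRD2, pre-treated with PDE inhibitor Ro20-1724 (0.1 mM final) and compound 10 min at room temperature, then stimulated with NKH477 (200nM […]) for 30 min. cAMP read by HTRF (665/620 nm).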
Sequence of D(2) dopamine receptor (Homo sapiens) (P14416 whole entry, looked up): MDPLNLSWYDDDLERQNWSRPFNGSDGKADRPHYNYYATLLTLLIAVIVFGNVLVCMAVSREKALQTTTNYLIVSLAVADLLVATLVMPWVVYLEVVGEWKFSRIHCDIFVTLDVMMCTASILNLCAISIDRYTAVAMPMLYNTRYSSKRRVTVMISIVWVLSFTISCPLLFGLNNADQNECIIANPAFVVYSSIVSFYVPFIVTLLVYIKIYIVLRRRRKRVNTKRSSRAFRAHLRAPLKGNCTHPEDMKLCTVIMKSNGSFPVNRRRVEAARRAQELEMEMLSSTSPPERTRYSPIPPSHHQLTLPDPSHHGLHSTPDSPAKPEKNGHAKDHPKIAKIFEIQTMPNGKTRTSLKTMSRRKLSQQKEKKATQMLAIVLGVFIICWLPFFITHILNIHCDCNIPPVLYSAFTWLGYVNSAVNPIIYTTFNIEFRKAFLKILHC

Experiment [18] has the same target. The experiment can be described thus: Dopamine D2 receptor (DRD2) small molecule antagonists, cell-based qHTS assay (AID 1963595; active means well fitted inhibition curve with a large enough effect in the signal ratio in the repeat runs, with a control signal flat; the % refers to the signal ratio). The essentials:
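HTRF cAMP read-out at 665 and 620 nm emission (340 nm excitation). Antagonist mode: compounds were tested against 12 nM quinpirole in DRD2-HEK293 cells, with 200 nM NKH477 raising cAMP and 0.1 mM Ro20-1724 blocking its breakdown.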

A short description of experiment [19]: cAMP Responsive Elements (CRE) small molecule agonists, cell-based qHTS assay (AID 1963590). The essentials:
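Compound exposure lasted 3 h at 37 C/5% CO2 in CRE-bla HEK 293T cells grown in assay medium with 10% dialyzed FBS and 25 mM HEPES. Reporter signal came from LiveBLAzer B/G FRET substrate, 2 h, room temperature.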

Experiment [20] is described as follows: p53 small molecule agonists, cell-based qHTS assay with rat liver microsomes: qHTS cell viability counter screen (AID 1963580). Further: nearly all actives have a fitted effect of over 45% in size. The essentials: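 Cytotoxicity counter screen: intracellular ATP measured by CellTiter-Glo luminescence in the same wells as the beta-lactamase reporter read, on HCT-116 p53RE-bla cells exposed 16 h at 37 C to compounds with rat liver microsomes and NADPH, each 0.5 mg/mL final.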

SMILES strings stand for the structures. Where “and” joins values, the source holds several entries; their conditions need not be identical. Equal entries are not always repeated. Inconclusive results are not listed. Where a structure was tested more than once in an assay, its records may differ in their call. Calls of active or inactive are those of the source. Unless noted, the call rests on the fitted dose curve.

Sequence of Beta-2 adrenergic receptor (Homo sapiens) (P07550 whole entry, looked up): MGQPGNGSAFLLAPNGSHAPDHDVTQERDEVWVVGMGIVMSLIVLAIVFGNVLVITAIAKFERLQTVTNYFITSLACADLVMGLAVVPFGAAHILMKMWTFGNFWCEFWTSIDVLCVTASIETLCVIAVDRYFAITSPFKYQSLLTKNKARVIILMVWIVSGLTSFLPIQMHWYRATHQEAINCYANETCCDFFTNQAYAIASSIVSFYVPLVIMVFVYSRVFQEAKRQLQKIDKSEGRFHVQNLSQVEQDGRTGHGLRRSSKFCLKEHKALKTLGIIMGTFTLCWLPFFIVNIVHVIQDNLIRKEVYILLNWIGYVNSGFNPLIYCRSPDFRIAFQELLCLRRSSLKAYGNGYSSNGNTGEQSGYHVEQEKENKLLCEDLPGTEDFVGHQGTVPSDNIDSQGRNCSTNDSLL
Sequence of Muscarinic acetylcholine receptor M1 (Homo sapiens) (P11229 whole entry, looked up): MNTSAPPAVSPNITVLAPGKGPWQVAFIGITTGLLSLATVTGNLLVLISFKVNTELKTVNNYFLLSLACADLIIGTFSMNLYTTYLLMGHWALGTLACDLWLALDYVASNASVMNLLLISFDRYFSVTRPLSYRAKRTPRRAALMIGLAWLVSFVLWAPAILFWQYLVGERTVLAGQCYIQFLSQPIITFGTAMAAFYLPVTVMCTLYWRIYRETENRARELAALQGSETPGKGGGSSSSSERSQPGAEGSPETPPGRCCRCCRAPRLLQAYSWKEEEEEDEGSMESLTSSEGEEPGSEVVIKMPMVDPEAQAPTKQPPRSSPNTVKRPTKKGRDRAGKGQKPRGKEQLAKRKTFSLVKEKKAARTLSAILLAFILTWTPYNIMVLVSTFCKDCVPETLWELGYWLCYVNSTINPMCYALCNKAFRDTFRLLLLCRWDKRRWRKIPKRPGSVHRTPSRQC
Sequence of KiSS-1 receptor (Homo sapiens) (Q969F8 whole entry, looked up): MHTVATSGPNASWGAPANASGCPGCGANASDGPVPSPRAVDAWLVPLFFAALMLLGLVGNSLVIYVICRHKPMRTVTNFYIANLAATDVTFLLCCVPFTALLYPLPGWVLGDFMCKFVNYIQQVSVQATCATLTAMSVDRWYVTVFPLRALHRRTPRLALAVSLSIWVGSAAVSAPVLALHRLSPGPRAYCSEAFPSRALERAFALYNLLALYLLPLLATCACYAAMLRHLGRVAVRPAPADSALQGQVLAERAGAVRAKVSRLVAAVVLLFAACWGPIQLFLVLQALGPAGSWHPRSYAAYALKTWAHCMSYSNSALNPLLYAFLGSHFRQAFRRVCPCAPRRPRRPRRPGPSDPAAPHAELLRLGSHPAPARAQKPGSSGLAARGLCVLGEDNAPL

For the compound `CC1(C)[C@H](C(=O)O[C@H](C#N)c2cccc(Oc3ccccc3)c2)[C@@H]1/C=C(\Cl)C(F)(F)F`, the Potency entry in [1], in [2], in experiment [3], in experiment [4], in [5] and in [6] was “inactive” each time. The Potency result in experiment [7], in [8], in experiment [9], in experiment [10], in [11] and in experiment [12] was “inactive” in each case. Further, the Potency entry in experiment [13], in experiment [14], in experiment [15], in experiment [16], in experiment [17] and in experiment [18] was “inactive” each time.
For the compound `ClCc1ccccc1CCl`, the Potency entry in experiment [1], in [3], in experiment [4], in experiment [5], in [6] and in experiment [7] was “inactive” throughout. The Potency entry in experiment [8], in experiment [9], in [10], in experiment [11], in experiment [12] and in [13] was “inactive” in each case. The Potency entry in experiment [14], in experiment [19], in [16] and in experiment [17] was “inactive” each time. For the same compound, the Potency in experiment [2] was 61.1 µM (active).
In the case of `CC(C)C1(C)N=C(c2nc3ccccc3cc2C(=O)O)NC1=O` (centres undefined), the Potency entry in experiment [1], in experiment [2], in experiment [3], in [4], in experiment [5] and in experiment [6] was “inactive” in each case. Further, the Potency entry in [7], in experiment [8], in [9], in experiment [10], in experiment [11] and in experiment [12] was “inactive” each time. Also, the Potency entry in experiment [13], in [19], in [15], in experiment [16], in [17] and in [18] was “inactive” each time.
Take `CNC(=O)Oc1c(C(C)(C)C)cc(C)cc1C(C)(C)C`: the Potency entry in experiment [1], in [3], in experiment [4], in [5], in experiment [6] and in experiment [7] was “inactive” in each case. Further, the Potency result in [20], in [9], in experiment [10], in experiment [11], in experiment [12] and in experiment [13] was “inactive” throughout. Further, the Potency entry in experiment [14], in experiment [19], in experiment [15], in experiment [16], in [17] and in [18] was “inactive” each time. For the same compound, in experiment [2], the Potency was 61.1 µM (active).
As for `CC[n+]1c(-c2ccccc2)c2cc(N)ccc2c2ccc(N)cc21`, the Potency is 48.3 µM (active) and 7.5 µM (active) in experiment [1]; “inactive and 10.6 µM (active)” in experiment [2]; 8.36 µM (active) and 9.18 µM (active) in experiment [13]. For the same compound, the Potency entry in experiment [3], in experiment [4], in experiment [5], in experiment [6], in [7] and in experiment [8] was “inactive” in each case. For the same compound, the Potency result in [11], in experiment [12], in experiment [14] and in experiment [19] was “inactive” each time.
In the case of `CC[N+]1(CC)CCC(OC(=O)C(O)(c2ccccc2)c2ccccc2)C1` (centres undefined), the Potency entry in experiment [1], in [2], in experiment [3], in [4], in experiment [5] and in experiment [6] was “inactive” each time. Besides, the Potency result in experiment [7], in [8], in [9], in experiment [10], in [11] and in [12] was “inactive” in each case. Further, the Potency entry in experiment [14], in experiment [19], in experiment [16], in [17] and in experiment [18] was “inactive” throughout. Further, the Potency in experiment [13] was 2.3 nM (active).
As for `CCOP(OCC)OCC`, the Potency result in experiment [1], in [2], in experiment [3], in [4], in experiment [5] and in experiment [6] was “inactive” each time. Besides, the Potency result in [7], in [8], in [9], in experiment [10], in experiment [11] and in [12] was “inactive” in each case. Also, the Potency entry in experiment [13], in experiment [14], in experiment [19], in experiment [16], in experiment [17] and in experiment [18] was “inactive” throughout.
On to `CCCCC(CC)COC(=O)c1ccc(C(=O)OCC(CC)CCCC)c(C(=O)OCC(CC)CCCC)c1` (centres undefined), for which the Potency result in [1], in [2], in [3], in experiment [4], in experiment [5] and in experiment [6] was “inactive” throughout. In addition, the Potency result in experiment [7], in experiment [8], in experiment [9], in experiment [10], in [11] and in experiment [12] was “inactive” in each case. Also, the Potency entry in [13], in [14], in experiment [15], in [16], in experiment [17] and in experiment [18] was “inactive” in each case.
